Source: PubChem
In the library only some 3.3% were active in any assay of this set; here they are far more common.
RE007 growth inh: less growth of the S. pombe RE007 Vpr strain | S. pombe RE007 Vpr strain, BacTiter-Glo ATP luminescence, 24 h | Potency, µM (top dose mostly 92.2 µM), inactives show at the highest dose activity change, negative = less growth, usual class: inhibitors | 360,000 compounds, 0.21% hits | AID 651644; active = well fitted falling curve with a large enough effect; inconclusive = small, poorly fitted or top-dose-only effect; inactive = no such curve, though single readings can be large or run the other way; also: % is scaled to controls: 0 for no effect and ±100 for the full control effect; nearly all actives have a fitted effect of over 50% in size
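Fission yeast RE007 carrying one integrated HIV-1 vpr copy, seeded at OD 0.01 in PMG+AL medium with 23 nL pinned compound. Grown 24 h at 30 degrees; viability read by BacTiter-Glo luminescence after 5 min.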
LmPK inh: LmPK (Leishmania mexicana) enzyme inhibition; Q27686; Potency, µM (highest dose often 57.5 µM), inactives show at the top dose activity change, negative = inhibition, hits mostly inhibitors; purified LmPK, Kinase-Glo ATP luminescence, 1 h; 290,000 compounds, 0.37% hits; AID 1721; also: % is scaled to controls: 0 for no effect and ±100 for the full control effect
Target sequence (Q27686 whole entry, looked up): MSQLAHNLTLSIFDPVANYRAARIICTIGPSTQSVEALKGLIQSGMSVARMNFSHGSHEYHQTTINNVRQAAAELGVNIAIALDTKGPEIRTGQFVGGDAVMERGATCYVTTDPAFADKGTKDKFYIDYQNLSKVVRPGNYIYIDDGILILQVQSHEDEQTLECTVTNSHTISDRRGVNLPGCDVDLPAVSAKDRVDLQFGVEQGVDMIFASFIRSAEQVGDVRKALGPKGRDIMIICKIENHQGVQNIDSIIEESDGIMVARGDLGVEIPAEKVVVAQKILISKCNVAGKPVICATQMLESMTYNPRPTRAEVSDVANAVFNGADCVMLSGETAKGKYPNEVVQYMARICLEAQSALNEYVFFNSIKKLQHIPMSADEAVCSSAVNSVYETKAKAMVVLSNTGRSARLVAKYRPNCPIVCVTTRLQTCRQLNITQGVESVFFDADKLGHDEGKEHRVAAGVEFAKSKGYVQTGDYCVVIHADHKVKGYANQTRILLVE
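Screened at intermediate enzyme activity to detect both inhibitors and activators: LmPK at 0.1 nM, with a 0.5 nM enzyme column as activation reference. PEP 0.5 mM, ADP 0.1 mM; ATP detected by luminescence after 1 h.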
Tb PYK inh: inhibitors of Trypanosoma brucei pyruvate kinase; Q57TT1; TbPYK enzyme, Kinase-Glo Plus ATP luminescence, 45 min; Potency, µM (doses to about 76.8 µM), for inactives: at the top dose activity, negative = inhibition, usual class: inhibitors; 410,000 compounds, 0.12% hits; AID 624173; also: % is scaled to controls: 0 for no effect and ±100 for the full control effect; nearly all actives have a fitted effect of over 50% in size
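Quantitative HTS: titrated library compounds versus trypanosomal pyruvate kinase in TEA buffer (pH 7.2) containing KCl, MgCl2, BSA and Tween-20. Reactions were initiated with ADP, 130 uM final. Kinase-Glo Plus luminescence was read after 45 min at RT.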
NS1 function inh: inhibitors of influenza NS1 protein function. 270,000 compounds, 0.4% hits. AID 2326. Potency, µM (titrated, usually from 46.1 µM), inactives show at the top dose activity, positive = more growth; calls by dose curve; also: actives are rising curves; nearly all actives have a fitted effect of over 50% in size
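Read-out: OD600 growth recovery of NS1-expressing budding yeast. Cells grown overnight at 30C in -URA glucose medium, washed, resuspended and diluted 1:100 in 2% galactose assay medium, pH 6.0. Same strain lacking NS1 served as positive control.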
Sm TGR inh: S. mansoni TGR enzyme inhibition. 360,000 compounds, 3% hits. Q962Y6. AID 485364. purified TGR, DTNB reduction, TNB absorbance 405 nm. Potency, µM (series often up to 114 µM), inactives show at the highest dose activity change, negative = inhibition, actives largely listed as inhibitors; also: % is scaled to controls: 0 for no effect and ±100 for the full control effect; nearly all actives have a fitted effect of over 60% in size
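Kinetic colorimetric format: TGR-catalysed, NADPH-driven DTNB reduction monitored via TNB absorbance. Enzyme dispensed at 20 nM; compound exposure 15 min at room temperature before reaction start.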
SARS PLP yeast: inhibitors of SARS-CoV papain-like protease in yeast; S. cerevisiae expressing SARS-CoV PLpro, growth rescue; Potency, µM (series often up to 32.9 µM), inactives show top-dose activity, positive = growth rescue, hits mostly activators; 330,000 compounds, 0.19% hits; AID 485353; calls by dose curve; also: 0% is about no effect; nearly all actives have a fitted effect of over 55% in size
The depositor's hits bear a star; [ ] = another dose, or the depositor's remark. Unless noted, calls follow the shape of the dose curve; as a rule, active = well fitted curve in the direction sought with a large enough effect; inconclusive = small, poorly fitted or top-dose-only effect, or another doubt; inactive = no such curve, though single readings can be large; an effect the other way counts as inactive or inconclusive. Potency is read from the fitted curve at half-maximal effect.

What do the screens show for `Cc1nc(COC(=O)c2cc(O)c3ccccc3c2O)cs1`?
RE007 growth inh: -10%; LmPK inh: -6%; Tb PYK inh: inconclusive; Sm TGR inh: 18µM*; SARS PLP yeast: -7%

What do the screens show for `CC[C@]1(c2cccc(C)c2)C(=O)N(C(=O)OC)N1C(=O)OC`?
RE007 growth inh: -11%; LmPK inh: 1%; Tb PYK inh: -1%; NS1 function inh: 9%; Sm TGR inh: 1.8µM*; SARS PLP yeast: 4%

What do the screens show for `CCCCCCC(=O)Cc1cc(OC)c(OC)cc1C=C(C(=O)OCC)C(=O)OCC`?
LmPK inh: 1%; NS1 function inh: -4%; Sm TGR inh: 40µM*; SARS PLP yeast: 2%

Results for CCN(CC)c1ccc2c(c1)CCCN2 ?
LmPK inh: -23%; NS1 function inh: 4%; Sm TGR inh: 5µM*; SARS PLP yeast: 13µM*

How did Cc1[nH]n(-c2ccc([N+](=O)[O-])cc2)c(=O)c1C=NCCN1CCN(C(=O)c2cccc(F)c2)CC1 do in these assays?
RE007 growth inh: 8.9µM*; LmPK inh: inconclusive; Tb PYK inh: -7%; NS1 function inh: 6%; Sm TGR inh: -2%; SARS PLP yeast: -33%

How did CC(C)c1ccc2oc(-c3ccc(NC(=O)c4cccc(Br)c4)cc3)nc2c1 do in these assays?
Tb PYK inh: -6%; Sm TGR inh: 0%

How did O=c1c(=O)n(-c2ccccc2)ccn1Cc1c(F)cccc1Cl do in these assays?
Tb PYK inh: 5%; Sm TGR inh: -1%

What do the screens show for `O=C(C1=C[C@@H](c2ccccc2)C[C@@H](OCCCCO)O1)N1CCOCC1`?
RE007 growth inh: 20%; LmPK inh: 1%; Tb PYK inh: 1%; NS1 function inh: 1%; Sm TGR inh: 40µM*; SARS PLP yeast: -1%

How did CCOc1ccc(-n2cc(-c3ccccc3)c3c(NCc4ccc(F)cc4)ncnc32)cc1 do in these assays?
Tb PYK inh: 4%; Sm TGR inh: 79µM*

How did C/C(=N\NC(=O)c1csc(C)c1C)c1ccco1 do in these assays?
RE007 growth inh: 3%; LmPK inh: 14µM*; Tb PYK inh: -23%; NS1 function inh: 2%; Sm TGR inh: 6%; SARS PLP yeast: 18%

How did COc1cc(-c2noc(C)c2C#Cc2ccc(N)cc2)cc(OC)c1OC do in these assays?
RE007 growth inh: 8%; LmPK inh: 5%; Tb PYK inh: -13%; NS1 function inh: 3%; Sm TGR inh: -15%; SARS PLP yeast: -3%

How did CCOc1ccc2nc(CN3CCN(Cc4ccccc4OCC)C(CCO)C3)ccc2c1 (stereo unspecified) do in these assays?
RE007 growth inh: -5%; LmPK inh: 2%; Tb PYK inh: 4%; NS1 function inh: 12%; Sm TGR inh: inconclusive; SARS PLP yeast: 17%

How did COC(=O)Cc1ccc2sc(-c3ccccc3)nc2c1 do in these assays?
RE007 growth inh: inconclusive; LmPK inh: 14µM*; Tb PYK inh: inconclusive; NS1 function inh: -10%; Sm TGR inh: 8%; SARS PLP yeast: -33%

Results for CCOC(=O)[C@]12Cc3ccc(C)cc3[C@H]1N(C1CCCCC1)C(=O)c1ccccc12 ?
RE007 growth inh: -2%; Tb PYK inh: 1%

How did Cc1nonc1CN(C)C(=O)CC1C(=O)NCCN1Cc1c(F)cccc1Cl (stereo unspecified) do in these assays?
RE007 growth inh: -3%; LmPK inh: 2%; Tb PYK inh: -9%; NS1 function inh: 3%; Sm TGR inh: 5%; SARS PLP yeast: -1%

How did CCCOc1ccc(N2C(=O)CC(N(CCC)C(=O)CCC(=O)O)C2=O)cc1 (stereo unspecified) do in these assays?
RE007 growth inh: -5%; LmPK inh: 2%; Tb PYK inh: -4%; NS1 function inh: -3%[9.22 µM]; Sm TGR inh: -9%; SARS PLP yeast: -7%

Results for O=C(Cn1c(=O)oc2cc(S(=O)(=O)N3CCCCCC3)ccc21)Nc1cccc(C(F)(F)F)c1 ?
Tb PYK inh: 5%[15.4 µM]; Sm TGR inh: 6%

What do the screens show for `Cc1nn(-c2cccc(Cl)c2)c2nc(-c3ccco3)cc(C(=O)O)c12`?
RE007 growth inh: 12%; LmPK inh: 6%; Tb PYK inh: 0%; NS1 function inh: 1%; Sm TGR inh: 16µM*; SARS PLP yeast: 15%

How did Cc1ccc(-n2nc(C)c3c2OC(N)=C(C#N)C3c2ccco2)cc1 (stereo unspecified) do in these assays?
RE007 growth inh: -17%; LmPK inh: -1%; Tb PYK inh: -22%; NS1 function inh: inconclusive; Sm TGR inh: 40µM*; SARS PLP yeast: -1%

Results for CCOc1ccc(N2C(=O)CC(N(C)Cc3ccccc3)C2=O)cc1 (stereo unspecified) ?
RE007 growth inh: 35µM*; LmPK inh: -6%; Tb PYK inh: -6%; NS1 function inh: -81%; Sm TGR inh: 32µM*; SARS PLP yeast: -126%

How did O=C(CCS(=O)(=O)c1ccc2c(c1)NC(=O)CS2)NCCc1ccc(Cl)cc1 do in these assays?
RE007 growth inh: 6%; LmPK inh: -12%; Tb PYK inh: -11%; NS1 function inh: 3%; Sm TGR inh: inconclusive; SARS PLP yeast: -2%

What do the screens show for `CCOc1ccccc1CNS(=O)(=O)c1ccc(-c2coc(C)n2)cc1`?
Tb PYK inh: -1%; Sm TGR inh: 0%

Results for CCOC(=O)N1CCN(CCC(=O)c2ccc(OC)cc2)CC1 ?
RE007 growth inh: 28µM*; LmPK inh: -1%; Tb PYK inh: -7%; Sm TGR inh: 0%; SARS PLP yeast: -14%

Results for c1cncc(CNc2ccc3c(c2)OCO3)c1 ?
RE007 growth inh: -18%; LmPK inh: -12%; Tb PYK inh: inconclusive; NS1 function inh: 7%; Sm TGR inh: 16µM*; SARS PLP yeast: -24%

What do the screens show for `Cc1cc(N=Nc2ccc(C)c(N=Nc3cc(C)c(N)cc3N)c2)c(N)cc1N`?
RE007 growth inh: -15%; LmPK inh: 20µM*; Tb PYK inh: -4%; NS1 function inh: 5%; Sm TGR inh: -22%; SARS PLP yeast: 1%

Results for Nc1c(Cl)ncnc1N/N=C/c1ccncc1 ?
RE007 growth inh: -15%; LmPK inh: -4%; Tb PYK inh: -2%; NS1 function inh: 2%; Sm TGR inh: 45µM*; SARS PLP yeast: -1%

How did COCCN=c1scc(-c2ccccc2)n1/N=C/c1c[nH]c2ccccc12 do in these assays?
RE007 growth inh: -15%; LmPK inh: 8%; Tb PYK inh: 2%; NS1 function inh: 19%; Sm TGR inh: -8%; SARS PLP yeast: -88%

Results for CCCCc1nc2c(c3c1C[C@H](C)OC3)CN(C(=O)NCCCC(=O)OCC)CC2 ?
LmPK inh: -16%[11.5 µM]
